# From PubChem BioAssay
# Compounds with a hit are over-represented: about 3% of the library has one in this group of screens.
# SARS PLP yeast = inhibitors of SARS-CoV papain-like protease in yeast; S. cerevisiae expressing SARS-CoV PLpro, growth rescue; Potency, µM (series often up to 32.9 µM), inactives show at the top dose activity, positive = growth rescue, actives largely listed as activators; 0.19% of 330,000 active; calls by dose curve; also: 0% is about no effect; nearly all actives have a fitted effect of over 55% in size
# Sm TGR inh = inhibitors of Schistosoma mansoni thioredoxin glutathione reductase | purified TGR, DTNB reduction, TNB absorbance 405 nm | Potency, µM (series often up to 114 µM), without a hit: at the highest dose activity change, negative = inhibition, usual class: inhibitors | 3% of 360,000 active | AID 485364; active = well fitted inhibition curve with a large enough effect; inconclusive = small, poorly fitted or top-dose-only effect; inactive = no such curve, though single readings can be large or run the other way; also: % is scaled to controls: 0 for no effect and ±100 for the full control effect; nearly all actives have a fitted effect of over 60% in size
#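 First, TGR (20 nM dispensed) and NADPH were mixed with compound. Second, a 15 min room-temperature incubation followed. Third, further NADPH and then DTNB were added to start the reaction. Finally, TNB absorbance was monitored kinetically.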
# An asterisk follows results filed as active; u = inconclusive; x = no result given; [ ] = remark or other dose. Potency is read from the fitted curve at half-maximal effect.
SMILES,SARS PLP yeast,Sm TGR inh
N#C/C(=C\c1ccc(N2CCOCC2)o1)C(=O)NC1CCCCC1,0%,35µM*
COC(=O)C1=C(C)N(Cc2ccc(C)cc2)C(=O)/C1=C\c1cc(OC)c(OC)c(OC)c1,-4%,-23%
Oc1cccc(C=NCc2ccccc2)c1O,-6%,50µM*
COc1ccccc1NS(=O)(=O)c1cc(NC(=O)CNC(=O)c2cc(C)cc(C)c2)ccc1C,3%,14%
CCOc1ccc(-c2nc(CSCC(=O)N3CCN(C(=O)c4ccco4)CC3)c(C)o2)cc1,4%,89µM*
CC[n+]1c(/C=C2/C=C(C)CC(C)(C)C2)sc2ccc(OC)cc21,-15%,18µM*
CCSc1ncc(Cl)c(C(=O)N(Cc2ccc(C(C)(C)C)cc2)C2CCS(=O)(=O)C2)n1 (centres undefined),x,-3%
CCOc1ccc(C(C)=O)cc1COc1cccnc1[N+](=O)[O-],-4%,35µM*
CCOc1ccc(-c2cn3c(n2)sc2cc(C(=O)NC4CCCc5ccccc54)ccc23)cc1 (centres undefined),x,10%
COc1ccc(N(C)C(=S)Nc2ccc3nc(C)c(C)nc3c2)cc1,x,56µM*
CCOC(=O)c1c(C)[nH]c(C)c1S(=O)(=O)N1CCC(C(=O)NCc2ccc(F)cc2)CC1,x,-8%
Cc1ccc2c(CC(=O)N(Cc3cccc(Cl)c3)C3CCS(=O)(=O)C3)coc2c1 (centres undefined),x,6%
O=C(O)c1cccc(Cn2c(Cl)c(/C=N/NC(=O)c3ccccc3)sc2=O)c1,0%,56µM*
CCc1nc2nc(C)cc(Nc3ccc(OC)cc3OC)n2n1,x,3%
Cc1sc2ncn(CC(=O)Nc3ccc(C(F)(F)F)cc3)c(=O)c2c1S(=O)(=O)N1CCN(C)CC1,x,-3%
Oc1ccccc1C1=NN(c2ccccc2)C(c2ccc(F)cc2)C1 (centres undefined),-4%,-34%
CCCCN(C)c1ncnc2c1cnn2-c1cccc(Cl)c1,x,5%
Cc1ccc(S(=O)(=O)CNC(=S)c2cccc(Cl)c2)cc1,-10%,3.5µM*
CCN1/C(=C2\OC(=S)N(C)C2=O)C=Cc2ccccc21,-4%,-2%
O=C(NCCc1ccccn1)c1cccc(S(=O)(=O)N2CCCCCC2)c1,x,-2%
CCS(=O)(=O)c1nc(S(=O)(=O)c2ccc(Cl)cc2)c(N2CCC(C(N)=O)CC2)s1,-10%,2%
Cc1ccc(C)c(S(=O)(=O)N2CCN(C(=O)/C=C/c3ccco3)CC2)c1,1%,4µM*
CCOc1ccc(CN2C(=O)c3ccccc3Sc3ccc(C(=O)O)cc32)cc1,x,4%
O=C(Nc1ccc(F)cc1F)C1CCN(c2ncccn2)CC1,x,2%
COc1ccc(N2CCN(S(=O)(=O)CCNC(=O)c3c(F)cccc3Cl)CC2)cc1,x,2%
SMILES,SARS PLP yeast,Sm TGR inh
O=C(Nc1cccc(Br)c1)N1CCC(CN2CCCCCC2)CC1,x,-32%
c1ccc(CN(Cc2ccco2)C(c2ccncc2)c2nnnn2C2CCCC2)cc1 (centres undefined),-5%,22µM*
Clc1ccccc1C1Nc2cccc3cccc(c23)N1,-10%,18µM*
CC(=O)NC(c1cc(Cl)c2cccnc2c1O)C(C)C (centres undefined),1%,6%
CCOC(=O)C1=C(C)N(c2ccc(C)cc2)C(=O)/C1=C\c1ccc(O)c(OC)c1,0%,3.2µM*
COc1ccccc1CNC(=O)c1ccc(CS(=O)(=O)c2ccc(C)cc2)o1,-6%,35µM*
O=[N+]([O-])c1ccc(-c2ccc(/C=N/c3c(-c4ccco4)nc4ccccn34)o2)cc1,1%,-5%
COc1ccc(C(=O)CN2C(=O)N(c3cc(C)cc(C)c3)S(=O)(=O)c3ccccc32)cc1,x,1%
CCN(CC)S(=O)(=O)c1ccc(N2CCCCC2)c(NC(=O)/C=C/c2ccc(OC)c(OC)c2)c1,-5%,-9%
O=C1C(Cl)=C(N2CCC(C(=O)O)CC2)C(=O)c2ccccc21,-3%,-2%
CC(=O)N1CCc2cc(C(=O)CN3CCN(c4ccccn4)CC3)ccc21,-1%,35µM*
CCc1ccccc1N1C(=O)NC(=O)/C(=C\c2cc(C)n(C)c2C)C1=O,4%,-17%
COC(=O)c1ccccc1NC(=O)C1=CC(c2ccc3c(c2)OCO3)=NS(=O)(=O)N1C,x,0%
Oc1ccc(C2Nc3cccc4cccc(c34)N2)c(O)c1,-10%,50µM*
O=C(NCCc1ccc(O)cc1)c1ccc(Cl)cc1,5%,8%
Cc1cccc(CSc2nc3c(sc4ccccc43)c(=O)n2CCC(=O)NC(C)C)c1,x,-3%
Cc1ccc(/C=C/S(=O)(=O)NCC(=O)OCC(=O)Nc2c(F)cccc2F)cc1,2%,28µM*
COc1cccc(-c2cc(C(F)(F)F)nc(-n3nc(C)c(Br)c3C)n2)c1,x,0%
COCCN(C(=O)CCc1nnc(CCc2c[nH]c3ccccc23)o1)C(C)C,0%,-5%
COc1cccc(C(c2c(O)cc(C)n(Cc3ccco3)c2=O)N2CCC(C)CC2)c1 (centres undefined),x,11µM*
CCc1cccc2c(C(=O)CCl)c[nH]c12,13µM*,7.9µM*
Cc1c(C#N)c(NC(=O)CCl)n(Cc2cccs2)c1C,-1%,4µM*
CCS(=O)(=O)c1nc(S(=O)(=O)c2ccc(C)cc2)c(NCc2ccccn2)s1,1%,1%
Cc1nonc1C(=O)N/N=C/c1ccc([N+](=O)[O-])o1,-1%,45µM*
COc1ccc2sc(C)[n+](C)c2c1,1%,4%
SMILES,SARS PLP yeast,Sm TGR inh
O=c1[nH]c(SCc2c(F)cccc2Cl)nc2c1CCCC2,x,-9%
Fc1ccc(NC(=S)Nc2cccnc2)c(Cl)c1,1%,18µM*
COc1ccc(-c2nc(SCC(=O)NCc3nc4ccccc4n3C)n3[nH]c(=O)cc3n2)cc1,x,6%
CC(C)(C)c1ccc(C(=O)N2CCN(Cc3cc(=O)n4nc(-c5ccccc5F)sc4n3)CC2)cc1,x,5%
Cc1cccc(C(=O)Nc2c(-c3ccc(F)cc3)nc3ccccn23)c1,x,-13%
C/C=C(\C)C(=O)NCCN1C2=NC[C@H](Cc3ccc(O)cc3)N2C[C@H]1Cc1ccc(O)cc1,-3%,50µM*
CCOC(=O)N1CCC2(CC1)C(C#N)=C(N)Oc1c2c(C)nn1-c1cccc(Cl)c1,-7%,1.1µM*
COc1ccc(CCNC(=O)Cn2cc(C(=O)c3ccccc3)c(=O)c3ccc(C)nc32)cc1OC,x,10%
CCNc1nc2c(c(=O)[nH]c(=O)n2C)n1CC(C)C,10%,5%
Cc1cc(OCc2cccc(Cl)c2)c(C)cc1CN1CCOCC1,-3%,2%
Cc1ccccc1[C@]1(C)ON(c2ccccc2C(F)(F)F)C1=O,2%,0%
Cc1cc(SCC(=O)NC(=O)NCc2ccco2)nc2c(C)cccc12,-8%,u
COc1ccc(NC(=O)C(=O)NNC(=O)c2cccs2)cc1,-30%,0%
Cc1ccccc1C(=O)OCc1cc(=O)n2nc(C(C)C)sc2n1,x,5%
CCOC(=O)C1CCN(C(=O)Cn2nc(C)n3c(cc4sccc43)c2=O)CC1,x,11%
CCOC(=O)C1=C(C)N(c2ccc(OCC)cc2)C(=O)/C1=C\c1ccco1,3%,18µM*
O=C1CC(Sc2ncccn2)C(=O)N1c1ccccc1 (centres undefined),6%,u
